# Measurements taken from PubChem BioAssay.
# Several values for one entry are separate records, joined by “and”; a condition that tells them apart may be missing. Equal entries are not always repeated. Results filed as inconclusive are left out. More than one record can exist for a structure, and the calls need not agree. Activity calls are given as the source filed them. Unless noted, how the calls were made is not given here.
# Experiments:
# [1] = rapamycin-like changes in RPL19A-GFP expression – cell-based, S. cerevisiae, multiplex flow cytometry, primary screen (AID 1862; in the data active means percent of DMSO control GFP below about 86%;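 further: lower values mimic rapamycin by blocking the RPL19A rise seen in DMSO cells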); settings: S. cerevisiae RPL19A-GFP strain, flow cytometry fluorescence, 3 h; at 10 µM; stronger effect = lower value
# [2] = TOR pathway GLN3 branch reporter MEP2-GFP changes – S. cerevisiae, multiplex flow cytometry, primary screen (AID 1867;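 active means GFP response, as percent of the DMSO control, above the screen-wide mean plus 3 SD, about 139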;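 further: median GFP channel fluorescence of barcode-gated MEP2-GFP cells measured by flow cytometry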); settings: S. cerevisiae MEP2-GFP strain, 3 h, at 10 µM, stronger effect = higher value
# [3] = TOR pathway RTG branch CIT2 reporter changes – S. cerevisiae, GFP fusion, multiplex flow cytometry, primary screen (AID 1870;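 active means percent response above a set limit, the screen-wide mean plus 3 SD, cut at about 130% in these data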;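 further: barcoded CIT2-GFP strain pooled with four other GFP strains with rapamycin as positive control; median GFP fluorescence per well over plate mean of DMSO wells so 100% = DMSO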); settings: S. cerevisiae CIT2-GFP expression, 3 h, at 10 µM, stronger effect = higher value
# [4] = TOR pathway LAP4-GFP level changes – S. cerevisiae, multiplex flow cytometry, primary screen (AID 1873;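 active means GFP signal, as percent of the solvent control, above the screen mean plus 3 SD, about 149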); settings: S. cerevisiae LAP4-GFP expression, 3 h, at 10 µM, stronger effect = higher value
# [5] = yeast AGP1-GFP level changes, GLN3 branch – cell-based, multiplex flow cytometry, S. cerevisiae, primary screen (AID 1887;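 active means GFP signal above the screen-wide mean plus 3 SD, that is over about 124.5% of the solvent control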;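 further: AGP1-GFP fusion strain of S. cerevisiae within a five-strain barcoded multiplex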); settings: 3 h, at 10 µM, stronger effect = higher value
# [6] = reduced mouse 2C T cell binding to pMHC/ICAM-1 vesicles – MLPCN validation set, flow cytometry, LFA-1/ICAM-1 modulator project, pilot screen (AID 2523;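 active means response below a set limit, under 55% cells CD8-positive and vesicle-bound, and CD8 cells' 90th-percentile brightness under 279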;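 on vesicle binding response: mean PE anti-B7-1 fluorescence of CD8+ cells relative to row control; 100% = QL9-loaded vesicles with DMSO vehicle in the same plate row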); settings: 2C mouse CD8+ T cells, at 7 µM, stronger effect = lower value; double positive events: measured here: CD8+/vesicle+ event percentage
# [7] = biological target: Integrin beta-1 (Homo sapiens) + Integrin alpha-4 (Homo sapiens) (UniProt P13612+P05556); test: alpha4beta1 integrin LIBS antibody binding reduction – U937 cells, HUTS-21 mAb, flow cytometry, validation set, VLA-4 allosteric modulator project, pilot screen (AID 2674;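 active means inhibition above 50%, about 3 SD of the validation set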;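 further: antibody binding induced by the VLA-4 ligand LDV present at three times its Kd; 0% = LDV ligand with antibody and no compound and 100% = antibody without LDV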); settings: HUTS-21 LIBS mAb binding, at 6.7 µM, stronger effect = higher value
# [8] = calorie-restriction mimetic ROS inhibitors, yeast – validation compound set, pilot screen (AID 2706;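 active means superoxide response below 65% of plate, a cut near 3 SD across the whole screen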;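 further: yeast exposed to compound for one week at 30 degrees C before staining; 100% = mean of all compound wells on the same plate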); settings: S. cerevisiae aging, superoxide DHE fluorescence; at 10 µM; stronger effect = lower value
# [9] = biological target: Beta-adrenergic receptor kinase 1 (Homo sapiens) (UniProt P25098); test: GRK2 binders displacing RNA aptamer, biochemical, validation, human GRK2, bead flow cytometry (AID 488806;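 active means aptamer binding inhibition above 30%, about 3 SD of noise from non-fluorescent compounds; inactive means inhibition at or below 30%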); settings: bead-bound GRK2, FAM-aptamer displacement, at 10 µM, stronger effect = higher value
# [10] = biological target: Beta-2 adrenergic receptor (Homo sapiens) (UniProt P07550); test: agonist-induced loss of surface beta2AR – cell-based, FAP fluorogen, flow cytometry, validation set, pilot screen (AID 504459;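 active means percent response above 42, roughly 3 SD of non-fluorescent test compounds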;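 further: agonist-driven loss of surface beta2AR via internalization measured by FAP dye flow cytometry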); settings: Am2.2-beta2AR cells, at 10 µM, stronger effect = higher value
# [11] = biological target: AP-2 complex subunit beta (Homo sapiens) (UniProt P63010); test: beta-arrestin/AP2 interaction blockers – biochemical, validation set, GST-AP2 beads, flow cytometry, pilot screen (AID 504541;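 active means inhibition above 54%, about 3 SD of non-fluorescent compounds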;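 further: AP2 carries R879A mutation and is captured from E. coli lysate; bead-bound FITC arrestin peptide fluorescence measuring arrestin peptide binding to AP2; 0% = DMSO wells and 100% = excess unlabeled arrestin peptide control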); settings: FITC arrestin peptide, at 10 µM, stronger effect = higher value
# [12] = cytosolic pH regulators acting via V-ATPase – S. cerevisiae, pHLuorin, HTS validation (AID 504600; in the data active means response above about 15%;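 further: plate controls were DMSO for no effect and reference compound for full effect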); settings: V-ATPase proton transport, at 10 µM, stronger effect = higher value
# [13] = tested on: anti-desmoglein-3 scFv antibody binding to human DSG3; test: blockers of pathogenic pemphigus antibody–desmoglein-3 binding – biochemical, validation compound set, bead-based, flow cytometry, pilot screen (AID 588368;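 active means binding below the plate cutoff, the plate median minus 3 SD, with a reading above zero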;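 further: signal is the median channel fluorescence of bead-bound GFP antibody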); settings: Protein G beads, DSG3-Fc, scFv-GFP binding, at 10 µM, stronger effect = lower value
# [14] = tested on: Botulinum neurotoxin type F light chain protease (Clostridium botulinum); test: Clostridium botulinum type F light chain protease inhibitors, microsphere substrate cleavage, validation (AID 588459); settings: multiplex microsphere protease substrate cleavage assay, flow cytometry; at 10 µM; stronger effect = higher value
# [15] = biological target: Botulinum neurotoxin type A (Clostridium botulinum) (UniProt P0DPI0); test: BoNT/A light chain protease inhibitors, biochemical, multiplex microsphere flow cytometry, validation set (AID 588460); settings: at 10 µM, stronger effect = higher value
# [16] = biological target: Lethal factor (Bacillus anthracis) (UniProt P15917); test: Bacillus anthracis lethal factor inhibition, microsphere flow cytometry protease assay, validation at 10 µM (AID 588461); settings: multiplex microsphere protease cleavage assay, stronger effect = higher value
# [17] = Nile Red efflux blockade in pump-expressing yeast – validation compound set, multiplex, phenotypic, pilot screen (AID 588506;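 active means efflux inhibition above 0.42, the validation set average plus 4 SD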;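 further: Nile Red retained in cells so higher fluorescence means more efflux inhibition; 0 = negative control wells and 1 = enniatin B 25 µM full block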); settings: S. cerevisiae pump-expressing triplex, Nile Red efflux flow cytometry; at 10 µM; stronger effect = higher value
# [18] = biological target: ATP-binding cassette sub-family B member 6 (Homo sapiens) (UniProt Q9NP58); test: blockers of ABCB6-driven porphyrin uptake – K562-ABCB6 cells, flow cytometry, validation set, pilot screen (AID 588550;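 active means inhibition above the screen-wide mean plus 3 SD, about 51%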;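 further: 0% = DMSO wells and 100% = benzethonium chloride 70 µM positive control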); settings: K562-ABCB6 porphyrin accumulation, 1 h, at 10 µM, stronger effect = higher value
# [19] = AML differentiation inducers, ER-HoxA9 marrow cells – cell-based, GFP/MAC1 double positive, flow cytometry, validation set, primary screen (AID 588685;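 active means differentiation response of at least 50%, scaled between solvent and reference control, from cells with both markers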;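 further: compound exposure lasts four days before antibody staining and flow analysis; 0% = DMSO wells and 100% = 5 µM fulvestrant positive control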); settings: stronger effect = higher value
Structure (SMILES),percent of DMSO control GFP [1],GFP response vs DMSO [2],percent response of DMSO control [3],GFP response vs DMSO [4],"GFP response, % of DMSO [5]",double positive events [6],vesicle binding response [6],inhibition [7],superoxide response (% of plate) [8],aptamer binding inhibition [9],response [10],inhibition [11],response [12],binding (% of control) [13],inhibition [14],inhibition [15],inhibition [16],efflux inhibition (fraction of control) [17],inhibition [18],differentiation response [19]
C[N+]1(C)CCc2cc3c(cc2[C@H]1[C@@H]1OC(=O)c2c1ccc1c2OCO1)OCO3,105% (inactive) and 102% (inactive),102% (inactive) and 108% (inactive),104% (inactive) and 93.1% (inactive),98% (inactive) and 90.1% (inactive),100% (inactive) and 93.4% (inactive),60.5% and 65.5%,128% (inactive) and 1190% (inactive),5.61% (inactive) and 11% (inactive),93.4% (inactive) and 102% (inactive),-1% (inactive) and 5% (inactive),-0.95% (inactive) and -3.71% (inactive),55.1% (active) and -7.04% (inactive),-7.78% (inactive) and 0.91% (inactive),101% (inactive) and 97.9% (inactive),-0.6% (inactive) and -2.3% (inactive),-1% (inactive) and -0.6% (inactive),1% (inactive) and -2.4% (inactive),0.115 (inactive) and -0.1 (inactive),24% (inactive) and -3% (inactive),-10.4% (inactive) and 1.22% (inactive)
CC(C)CCC1(CN2CCCC2=O)C(=O)NC(=O)NC1=O,95.4% (inactive),105% (inactive),86.3% (inactive),120% (inactive),101% (inactive),58.9%,219% (inactive),0.94% (inactive),97.2% (inactive),1% (inactive),5.39% (inactive),-2.03% (inactive),-6.71% (inactive),98.4% (inactive),2.3% (inactive),0.7% (inactive),-0.7% (inactive),0.12 (inactive),5% (inactive),45.6% (inactive)
c1ccc2c(c1)[nH]c1cnccc12,102% (inactive),97.2% (inactive),104% (inactive),88.1% (inactive),95.9% (inactive),62.8%,961% (inactive),-18.1% (inactive),99.7% (inactive),0% (inactive),-10.7% (inactive),-7.59% (inactive),-0.12% (inactive),96.1% (inactive),5.3% (inactive),2.5% (inactive),-4.7% (inactive),0.14 (inactive),0% (inactive),2.2% (inactive)
CN1C2CCC1CC(OC(=O)CCN1CCCC1)C2 (stereo not given),105% (inactive),105% (inactive),107% (inactive),115% (inactive),113% (inactive),61.6%,194% (inactive),8.25% (inactive),98.4% (inactive),4% (inactive),-8.97% (inactive),33.9% (inactive),-1.35% (inactive),107% (inactive),3.2% (inactive),1.3% (inactive),1.5% (inactive),0.08 (inactive),0% (inactive),-0.06% (inactive)
COc1cccc(Oc2c(C)oc3cc(OC(=O)N(C)C)ccc3c2=O)c1,102% (inactive),102% (inactive),107% (inactive),99.1% (inactive),99.4% (inactive),60.2%,148% (inactive),5.61% (inactive),110% (inactive),0% (inactive),-2.34% (inactive),8.84% (inactive),-4.25% (inactive),101% (inactive),-1.7% (inactive),-0.4% (inactive),-1.2% (inactive),-0.02 (inactive),23% (inactive),-3.11% (inactive)
CCOc1ccc(N2C(=O)NC(=O)/C(=C\c3cc(OC)c(OC)cc3[N+](=O)[O-])C2=O)cc1,102% (inactive),97.7% (inactive),109% (inactive),89.3% (inactive),103% (inactive),60.3%,144% (inactive),-7.79% (inactive),107% (inactive),0% (inactive),7.81% (inactive),7.81% (inactive),-4.04% (inactive),97.9% (inactive),-3.1% (inactive),-0.2% (inactive),4.2% (inactive),-0.15 (inactive),-11% (inactive),17.4% (inactive)
Nc1ccncc1,97.9% (inactive),119% (inactive),111% (inactive),77.6% (inactive),99.6% (inactive),61%,218% (inactive),-0.33% (inactive),94.5% (inactive),1% (inactive),-11.6% (inactive),-14.8% (inactive),-2.33% (inactive),108% (inactive),2.4% (inactive),-0.4% (inactive),-3% (inactive),-0.02 (inactive),13% (inactive),4.09% (inactive)
